Assay results as given in PubChem BioAssay AID1159580 (chemical genetic matrix, 2015).
Several values for one entry are separate records, joined by “and”; a condition that tells them apart may be missing. Equal entries are not always repeated. The whole screen tested about 5,500 compounds, of which about 2,000 (36%) were called active. Another 18% or so got no clear call; they are omitted. No stated cut-off is given here; in the data, active means normalized growth mostly below about 0.91 (no sharp cut-off); inconclusive means no clear call, values can overlap the other calls; inactive means mostly above about 0.92. Some of the results follow.

Assay: chemical genetic growth profiling, strain panel (AID 1159580);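 further: tested at 20 µM; growth read once vehicle control cultures reached saturation at 30 °C; 1 = growth at the plate median or of vehicle wells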
Settings: S. cerevisiae deletion strains, growth OD

Measured: normalized growth

CN1Cc2c(N)cccc2C(c2ccccc2)C1 (centres undefined)
inactive: locus YAL013W, strain DEP1, stronger effect = lower value 1.01 | locus YAL021C, strain ccr4, stronger effect = lower value 0.991 | locus YAL026C, strain drs2, stronger effect = lower value 0.997 | locus YAL030W, strain snc1, stronger effect = lower value 0.996 | locus YAL040C, strain CLN3, stronger effect = lower value 0.991 | locus YBL061C, strain skt5, stronger effect = lower value 1.01 | locus YBR009C, strain hhf1, stronger effect = lower value 1.02 | locus YBR021W, strain FUR4, stronger effect = lower value 1.01 | locus YBR023C, strain chs3, stronger effect = lower value 1.02 | locus YBR171W, strain sec66, stronger effect = lower value 1.02 | locus YBR229C, strain ROT2, stronger effect = lower value 1.01 | locus YBR231C, strain swc5, stronger effect = lower value 1 | locus YBR279W, strain paf1, stronger effect = lower value 1.03 | locus YCL011C, strain gbp2, stronger effect = lower value 1 | locus YCL016C, strain dcc1, stronger effect = lower value 0.997 | locus YCL029C, strain bik1, stronger effect = lower value 1 | locus YCL061C, strain MRC1 (second series), stronger effect = lower value 0.989 | locus YCL069W, strain vba3, stronger effect = lower value 1.01 | locus YCR088W, strain abp1, stronger effect = lower value 1.01 | locus YDL005C, strain med2, stronger effect = lower value 1 | locus YDL035C, strain GPR1, stronger effect = lower value 1.02 | locus YDL040C, strain nat1, stronger effect = lower value 1.01 | locus YDL074C, strain BRE1, stronger effect = lower value 0.993 | locus YDL101C, strain DUN1, stronger effect = lower value 1.01 | locus YDL134C, strain PPH21, stronger effect = lower value 1.01 | locus YDL185W, strain tfp1, stronger effect = lower value 1.01 | locus YDL192W, strain arf1, stronger effect = lower value 1.02 | locus YDR001C, strain nth1, stronger effect = lower value 1.01 | locus YDR069C, strain doa4, stronger effect = lower value 1.02 | locus YDR101C, strain arx1, stronger effect = lower value 1.01 | locus YDR137W, strain rgp1, stronger effect = lower value 1.01 | locus YDR150W, strain NUM1, stronger effect = lower value 1 | locus YDR159W, strain sac3, stronger effect = lower value 1 | locus YDR162C, strain NBP2, stronger effect = lower value 1.02 | locus YDR195W, strain ref2 1.02 | locus YDR297W, strain sur2, stronger effect = lower value 1.01 | locus YDR318W, strain mcm21, stronger effect = lower value 1.02 | locus YDR334W, strain swr1, stronger effect = lower value 1.01 | locus YDR335W, strain msn5, stronger effect = lower value 1.02 | locus YDR363W, strain ESC2, stronger effect = lower value 0.963 | locus YDR388W, stronger effect = lower value 1.02 | locus YDR392W, strain spt3, stronger effect = lower value 0.938 | locus YDR502C, strain sam2, stronger effect = lower value 1.01 | locus YEL003W, strain gim4, stronger effect = lower value 1.01 | locus YEL037C, strain rad23, stronger effect = lower value 1.01 | locus YEL061C, strain CIN8 (second series), stronger effect = lower value 1 | locus YEL061C, strain CIN8, stronger effect = lower value 1 | locus YER002W, strain NOP16, stronger effect = lower value 1.01 | locus YER015W, strain faa2, stronger effect = lower value 1.02 | locus YER016W, strain bim1, stronger effect = lower value 1.01 | locus YER110C, stronger effect = lower value 1.02 | locus YER111C, strain swi4, stronger effect = lower value 1.01 | locus YER155C, strain BEM2 (second series), stronger effect = lower value 1.01 | locus YER155C, strain BEM2, stronger effect = lower value 1.01 | locus YER167W, strain BCK2, stronger effect = lower value 1.02 | locus YFR010W, strain ubp6, stronger effect = lower value 1.03 | locus YGL078C, strain dbp3, stronger effect = lower value 1 | locus YGL086W, strain mad1, stronger effect = lower value 0.999 | locus YGL167C, strain pmr1, stronger effect = lower value 1.01 | locus YGL173C, strain kem1, stronger effect = lower value 1.02 | locus YGL227W, strain vid30, stronger effect = lower value 1.01 | locus YGL240W, strain doc1, stronger effect = lower value 1.02 | locus YGL248W, strain PDE1, stronger effect = lower value 0.991 | locus YGL253W, strain hxk2, stronger effect = lower value 1 | locus YGR078C, strain PAC10, stronger effect = lower value 0.991 | locus YGR135W, strain pre9, stronger effect = lower value 1.04 | locus YGR229C, strain SMI1, stronger effect = lower value 1.02 | locus YGR252W, strain gcn5, stronger effect = lower value 1 | locus YHR013C, strain ard1, stronger effect = lower value 0.995 | locus YHR027C, strain rpn1, stronger effect = lower value 1.02 | locus YHR030C, strain SLT2, stronger effect = lower value 1.01 and 1.07 | locus YHR079C, strain IRE1 (second series), stronger effect = lower value 1.01 | locus YHR079C, strain IRE1, stronger effect = lower value 0.985 | locus YHR094C, strain hxt1, stronger effect = lower value 1.02 | locus YHR129C, strain ARP1, stronger effect = lower value 1.01 | locus YHR142W, strain chs7, stronger effect = lower value 1.01 | locus YHR200W, strain rpn10, stronger effect = lower value 1.02 | locus YIL066C, strain RNR3, stronger effect = lower value 1 | locus YIL073C, strain SPO22, stronger effect = lower value 1.08 | locus YIL125W, strain kgd1, stronger effect = lower value 1.01 | locus YIR030C, strain dcg1, stronger effect = lower value 1.01 | locus YJL092W, strain hpr5, stronger effect = lower value 1.01 | locus YJL095W, strain BCK1 (second series), stronger effect = lower value 1.01 | locus YJL095W, strain BCK1, stronger effect = lower value 0.983 and 0.981 | locus YJL115W, strain asf1, stronger effect = lower value 1.02 | locus YJL129C, strain trk1, stronger effect = lower value 1 | locus YJL134W, strain LCB3, stronger effect = lower value 1.01 | locus YJL154C, strain vps35, stronger effect = lower value 1.01 | locus YJL164C, strain tpk1, stronger effect = lower value 0.981 | locus YJL166W, strain qcr8, stronger effect = lower value 1.01 | locus YJL168C, strain set2, stronger effect = lower value 1.01 | locus YJL187C, strain SWE1 (second series), stronger effect = lower value 0.983 | locus YJR043C, strain POL32, stronger effect = lower value 0.973 | locus YJR066W, strain TOR1, stronger effect = lower value 0.933
